About 79,000 compounds went through this panel and 15% of them were active in at least one assay; those are over-represented in the sample as a whole. Values without a mark were called inactive. Activity calls are given as the source filed them. No stated cut-off is given here; in the data, active means growth inhibition above about 70%; inactive means the rest.

The nature of this test: NCI Yeast Anticancer Drug Screen. Data for the mlh1 rad18 strain (AID 175). The note with it: S. cerevisiae mlh1 rad18 strain growth inhibition; at 50.0 µM; active compounds read high. A digest of the protocol:
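Genetically defined yeast (DNA repair-deficient) exposed to compounds; growth inhibition determined relative to vehicle.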
With `Cc1nc(C(N)=S)sc1C(=O)CC(=O)C(=O)Nc1c(C(C)C)cccc1C(C)C`, the growth inhibition was -22.1%. Regarding `NC(CCNCCc1ccccc1)CNCCc1ccccc1` (stereo unspecified), the growth inhibition was -7.15%.

For `O=C(COc1ccc(Cl)c(Cl)c1)Nc1ccc(C(=O)CCl)cc1`, the growth inhibition is 9.3%. For `CCOC(=O)c1ccc(N[C@@H]2c3cc4c(cc3C(c3cc(OC)c(O)c(OC)c3)[C@H]3C(=O)OCC32)OCO4)cc1` (stereo partly specified), the growth inhibition was 88.8% (active). With `CC(Cc1nc2ccccc2[nH]1)Cc1nc2ccccc2[nH]1`, the growth inhibition is 15.6%. Turning to `CC1(c2ccc(C(O)c3ccccc3)s2)OCCO1` (stereo unspecified), the growth inhibition was 15.6%.

As to `O=C1c2ccccc2-c2ccc(N3C(=O)C=CC3=O)cc21`, the growth inhibition was 92.2% (active). To `O=NNc1nc2ncccc2cc1-c1ccccc1Cl` belongs -8.2%. The same measure for `Cc1c(Cl)cccc1NC(=O)C(=O)C1C(=O)CC(C)(C)CC1=O`: 18.8%; for `Cc1cccc(/C=N/Nc2ccc([N+](=O)[O-])cc2[N+](=O)[O-])c1C`: 4%.

For the molecule `O=C(O)C1Cc2nc[nH]c2CN1CO` (stereo unspecified), the growth inhibition was 8%.

Take `CN(C)CCNc1ccc(NCCN(C)C)c2c1C(=O)c1ncsc1C2=O`: the growth inhibition was -16.8%.

As for `C=CCOC(=O)c1ccco1`, the growth inhibition is 2.05%. On to `CC1(C)CC(C)(OC(=O)c2ccccc2)N=N1` (stereo unspecified), for which the growth inhibition was 11.1%. Take `COC(=O)CCCc1ccc2c(c1)CC1(C2)Cc2cc3c(cc2C1)CCCC3`: the growth inhibition was -3.85%.

Take `CCOC(=O)NC(=O)c1cn(CC(=O)NCC(=O)NCC(=O)NCCCN2CCN(CCCNC(=O)CNC(=O)CNC(=O)Cn3cc(C(=O)NC(=O)OCC)c(=O)[nH]c3=O)CC2)c(=O)[nH]c1=O`: the growth inhibition is -15.8%.

For the origin of these results see PubChem BioAssay (NCI).
